GDH-TPI inh – GDH-TPI coupling enzyme inhibitors, primary screen, artefact control for M. tuberculosis FBA inhibitor project, biochemical, absorbance, full deck. AID 588335, 2011. GDH-TPI coupled enzyme counterscreen, NADH absorbance. hit rate 1.2% among 360,000. inhibition, % at 4.8 µM
VHR inh abs – VHR1 phosphatase inhibitors, primary screen, biochemical, absorbance, uHTS. Dual specificity protein phosphatase 3 (Homo sapiens), P51452. recombinant VHR phosphatase, pNPP absorbance. inhibition, % at 13.3 µM. hit rate 0.52% among 290,000. AID 1654, 2009; in the data active = inhibition above about 50%
CCHF vOTU inh – CCHFV vOTU protease inhibitors, primary screen, biochemical, Pep-AMC substrate, fluorescence; inhibition, % at 11.5 µM; Crimean-Congo hemorrhagic fever virus L polyprotein viral ovarian tumor (vOTU) protease …; hit rate 0.55% among 370,000
FBA Mtb inh – Mtb FBA enzyme inhibitors, primary screen, biochemical, fluorescence, strain H37Rv; Fructose-bisphosphate aldolase (Mycobacterium tuberculosis (strain ATCC 25618 / H37Rv)), …; purified M. tuberculosis FBA, fluorescence read-out; hit rate 2.3% among 360,000; AID 588726, 2011; inhibition, % at 1 µM; in the data active = inhibition above about 27%
RecA splice inh – Mtb RecA intein splicing inhibitors, primary screen, biochemical, fluorescence, HTS; AID 2221, 2009; hit rate 0.75% among 290,000; inhibition, % (no concentration beside the values); cell-free RecA intein splicing; Protein RecA (Mycobacterium tuberculosis (strain ATCC 25618 / H37Rv)), P9WHJ3; in the data active = inhibition above about 30%
Target sequence (P9WHJ3 whole entry, looked up, canonical isoform): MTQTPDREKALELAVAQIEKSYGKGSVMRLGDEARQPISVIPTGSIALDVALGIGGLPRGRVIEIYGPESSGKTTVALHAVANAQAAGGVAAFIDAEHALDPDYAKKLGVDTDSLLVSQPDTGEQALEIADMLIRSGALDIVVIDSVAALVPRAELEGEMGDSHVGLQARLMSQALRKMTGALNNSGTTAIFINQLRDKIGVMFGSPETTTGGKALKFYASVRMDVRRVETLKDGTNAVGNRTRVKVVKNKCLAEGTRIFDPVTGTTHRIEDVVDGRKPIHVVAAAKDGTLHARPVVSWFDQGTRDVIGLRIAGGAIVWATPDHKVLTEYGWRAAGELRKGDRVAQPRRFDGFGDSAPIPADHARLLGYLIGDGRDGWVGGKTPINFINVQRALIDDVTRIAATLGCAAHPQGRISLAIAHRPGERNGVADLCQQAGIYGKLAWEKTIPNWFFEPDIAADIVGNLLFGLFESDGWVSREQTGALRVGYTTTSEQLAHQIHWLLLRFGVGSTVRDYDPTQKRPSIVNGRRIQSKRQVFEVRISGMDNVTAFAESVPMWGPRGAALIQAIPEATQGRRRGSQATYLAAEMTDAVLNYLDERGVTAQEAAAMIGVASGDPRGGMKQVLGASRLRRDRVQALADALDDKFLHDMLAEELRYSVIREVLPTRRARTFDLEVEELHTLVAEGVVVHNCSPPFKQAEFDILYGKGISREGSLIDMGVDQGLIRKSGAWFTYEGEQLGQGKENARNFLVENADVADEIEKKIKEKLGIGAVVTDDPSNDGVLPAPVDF
3CLpro inhibitor – SARS-CoV 3CLpro protease inhibitors, primary screen, biochemical, quenched FRET | Replicase polyprotein 1ab (Severe acute respiratory syndrome coronavirus), P0C6X7 | AID 1706, 2009 | inhibition, % at 6 µM | recombinant SARS-CoV 3CLpro, quenched FRET peptide cleavage | hit rate 0.14% among 290,000; in the data active = inhibition above about 12%
GFP chromo cs – counter-screen: blocks GFP chromophore formation, dose response, counter-screen, biochemical, fluorescence, homogeneous. shares compounds with RecA splice inh. cell-free GFP chromophore formation. EC50, µM. hit rate 83% among 2,100. AID 434968, 2010; call rule not given here
Each line names hits and unclear results; the compound was inactive in the other large screens (follow-up assays come after a bar, where shown). Most compounds without a hit are left out; they make up all but 4.7% or so of the library. Rule as the data show it, unless noted: active = inhibition above about 30%; inactive = the rest.

CCC(C)Sc1cc(C)c(C#N)c2nc3ccccc3n12 (stereo unspecified)	none
N#CC1=C(N)Oc2n[nH]c(-c3ccccc3)c2C1c1cccnc1 (stereo unspecified)	RecA splice inh 80.5 | GFP chromo cs 17.2
F[B-](F)(F)c1cncnc1	none (no result: GDH-TPI inh, VHR inh abs, FBA Mtb inh, RecA splice inh, 3CLpro inhibitor)
C=CCOc1ccccc1CN(C(=O)CCl)c1ccc2c(c1)OCO2	RecA splice inh 81 | GFP chromo cs 8.3
O=c1cc(-c2ccc(C3CCCCC3)cc2)[nH][nH]1	RecA splice inh 76 | GFP chromo cs 1.9
C=CCN1C(=O)[C@]2(c3ccccc31)C1CCCC=C1C(C#N)=C(N)C2(C#N)C#N (stereo partly specified)	none
CCCn1nc([N+](=O)[O-])c(C(C#N)c2nc3ccccc3s2)c(Cl)c1=O (stereo unspecified)	RecA splice inh 81.4 | GFP chromo cs 6.12
CCCc1c(C(=O)NNc2cccc(Cl)c2)cnn1-c1ccccc1	RecA splice inh 32 | GFP chromo cs inactive
COc1ccc(-c2[nH]nc3c2C(c2ccoc2)C(C#N)=C(N)O3)cc1 (stereo unspecified)	RecA splice inh 87.2 | GFP chromo cs 4.66
O=[N+]([O-])c1cncc([N+](=O)[O-])c1Nc1cccc(O)c1	RecA splice inh 46.1 | GFP chromo cs 15.6
O=C(NC1CCCC1)C(c1ccc(F)cc1)N(Cc1ccc(F)cc1)C(=O)CCl (stereo unspecified)	RecA splice inh 55.8 | GFP chromo cs 1.75
CCCn1c(CC)nc([N+](=O)[O-])c1S(=O)(=O)c1ccccc1	RecA splice inh 46.2 | GFP chromo cs inactive
CCc1nn(CC(=O)NCCCc2ccccc2)c(=O)c2cc3c(OC)cccc3n12	none
CCOC(=O)c1cnc2c(-c3ccc(Cl)cc3)cnn2c1C	none (no result: RecA splice inh)
Cc1nc2nc(C)c(C)nc2nc1C	none (no result: VHR inh abs, RecA splice inh, 3CLpro inhibitor)
COc1ccccc1CN1CCNC(=O)C1CC(=O)NCCCn1cccn1 (stereo unspecified)	none
CC(C)c1[nH]nc2c1C(c1ccco1)C(C#N)=C(N)O2 (stereo unspecified)	RecA splice inh 63.6 | GFP chromo cs 28.8
NS(=O)(=O)c1ccc(NC(=O)CSc2nnc(-c3cccs3)o2)cc1	none (no result: GDH-TPI inh, VHR inh abs, FBA Mtb inh, RecA splice inh, 3CLpro inhibitor)
O=c1cc(-c2ccc(Br)cc2)[nH][nH]1	RecA splice inh 97 | GFP chromo cs 3.7
COC(=O)c1ccc2nc(-c3cccc(Cl)c3)c(Cc3ccccc3C(F)(F)F)n2c1	none (no result: GDH-TPI inh, VHR inh abs, FBA Mtb inh, RecA splice inh, 3CLpro inhibitor)
O=S(=O)(Nc1ccc(-n2cnnn2)cc1)c1ccc(F)c(F)c1F	RecA splice inh 30 | GFP chromo cs inactive
COc1ccccc1N1CCN(C2CCCN(C(=O)c3cscn3)C2)CC1 (stereo unspecified)	none
Cc1ccc(NC(=O)Cc2cccc(OC(F)F)c2)c(S(=O)(=O)N2CCOCC2)c1	none (no result: GDH-TPI inh, VHR inh abs, FBA Mtb inh, RecA splice inh, 3CLpro inhibitor)
CCCCN(C(=O)c1cccc2c(=O)c(C)c(-c3ccccc3)oc12)c1ccccc1	RecA splice inh 32.8 | GFP chromo cs inactive
O=C(NCCc1ccccc1Cl)[C@@H]1CCCN1C(=O)[C@@H](NC(=O)N1CCOCC1)c1ccccc1	none (no result: GDH-TPI inh, VHR inh abs, FBA Mtb inh, RecA splice inh, 3CLpro inhibitor)
C=CCN(CC=C)Cc1cc(=O)oc2cc(OC)ccc12	none (no result: GDH-TPI inh, VHR inh abs, RecA splice inh, 3CLpro inhibitor)
Cn1c(=O)c([N+](=O)[O-])c(-n2cnc3ccccc32)c2ccccc21	RecA splice inh 63 | GFP chromo cs 22
COc1ccc(-c2nc(C(N)=O)c3[nH]c(=O)n(-c4ccccc4OC)c3n2)c(OC)c1	none
COc1ccc(N/N=C(\C#N)C(=N)SCc2ccccc2)cc1	RecA splice inh 55 | GFP chromo cs 24
O=C(O)c1cccc(Cn2c(Cl)c(/C=N/Nc3ccccc3)sc2=O)c1	RecA splice inh 30 (no result: CCHF vOTU inh) | GFP chromo cs inactive
O=C(C/C=N/OCc1ccc(Cl)cc1Cl)c1ccc(Cl)cc1	none
COc1cccc(-c2[nH]nc3c2C(c2ccc(C)o2)C(C#N)=C(N)O3)c1 (stereo unspecified)	RecA splice inh 77.8 (no result: GDH-TPI inh, FBA Mtb inh) | GFP chromo cs 17.4
O=C(NC1C(=O)NNC1c1ccccc1)c1ccccc1 (stereo unspecified)	RecA splice inh 69.4 | GFP chromo cs 25.3
COC(=O)[C@@]12C[C@@H](CC(=O)NCCCN3CCCC3=O)C(=O)N(Cc3ccc4c(c3)OCO4)C1=CCC(C)(C)C2	none (no result: GDH-TPI inh, VHR inh abs, FBA Mtb inh, RecA splice inh, 3CLpro inhibitor)
CCc1cc(=O)oc2c(C)c(OC(C)C(=O)NCCCN3CCOCC3)ccc12 (stereo unspecified)	none
COc1ccc(OC)c(-c2[nH]nc3c2C(c2ccco2)C(C#N)=C(N)O3)c1 (stereo unspecified)	RecA splice inh 70.1 | GFP chromo cs 26.3
COc1ccc(N2CCN(C(=O)c3ccc(Oc4ccc(C(F)(F)F)cn4)cc3)CC2)cc1	RecA splice inh 31.1 | GFP chromo cs inactive
Cc1cccc(C)c1-n1nnnc1C(c1ccnc2ccccc12)N(Cc1ccccc1)Cc1ccccc1 (stereo unspecified)	none (no result: GDH-TPI inh, VHR inh abs, FBA Mtb inh, RecA splice inh, 3CLpro inhibitor)
COc1cccc(/C=C2\SC(=O)N(CCC(=O)NC3CCS(=O)(=O)C3)C2=O)c1 (stereo unspecified)	none
O=[N+]([O-])C(/C=C(/Cl)[N+](=O)[O-])=C(N1CCCCC1)N1CCCCC1	RecA splice inh 49 | GFP chromo cs 20
CCOC(=O)c1ccc(NC(=O)OC[C@@H]2CSCCS(=O)(=O)N2)cc1	none (no result: GDH-TPI inh, VHR inh abs, FBA Mtb inh, RecA splice inh, 3CLpro inhibitor)
Cc1ccc(C(=O)N/C(=C\c2ccc(-c3ccc(Br)cc3)o2)C(=O)NCCCN(C)C)cc1	none
COc1ccccc1N1CCN(C(C)C(=O)N2CC(C)OC(C)C2)CC1 (stereo unspecified)	none
COc1ccc(C(C(=O)NC2CCCCC2)N(C(=O)CCl)c2cccc(Cl)c2)cc1 (stereo unspecified)	RecA splice inh 58.7 | GFP chromo cs inconclusive
CC(C)(C)C(=O)N(Cc1ccc(Cl)cc1)c1cnccn1	none
Cc1ccc(-c2[nH]nc3c2C(c2ccc(OC(=O)N4CCOCC4)cc2)C(C#N)=C(N)O3)cc1 (stereo unspecified)	RecA splice inh 82.4 (no result: CCHF vOTU inh) | GFP chromo cs 10.5
CCN(CC)C(=O)CSc1nnc(-c2ccccn2)n1C	none (no result: GDH-TPI inh, VHR inh abs, FBA Mtb inh, RecA splice inh, 3CLpro inhibitor)
COc1ccc(C(=O)c2c(C(F)(F)F)oc3c2C(=O)c2ccccc2C3=O)cc1	RecA splice inh 87 (no result: CCHF vOTU inh) | GFP chromo cs 0.13
COc1ccc(/C=C(/NC(=O)c2ccccc2)C(=O)NCc2ccncc2)cc1	none
Cn1c(=O)c([N+](=O)[O-])c(Cl)c2ccccc21	RecA splice inh 56 | GFP chromo cs 11

Screening results (PubChem BioAssay)
